The source of these data is PubChem BioAssay AID1159580 (chemical genetic matrix, 2015).

Screen size: about 5,500 compounds; about 2,000 (36%) were called active. Inconclusive results (about 18%) are left out. The list shows a part of the results. Values without a mark were called inactive. Cut-off read from the data, not from the text of the source: active = normalized growth mostly below about 0.91 (no sharp cut-off); inconclusive = no clear call, values can overlap the other calls; inactive = mostly above about 0.92.

This test can be described thus: chemical genetic growth profiling, strain panel (AID 1159580).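 Note: tested at 20 µM; growth read once vehicle control cultures reached saturation at 30 °C; 1 = growth at the plate median or of vehicle wells; lower values mean less growth of the strain.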 The settings on record: S. cerevisiae deletion strains, growth OD.
The mark [1] stands for this setting: locus YAL040C, strain CLN3, hits give low values.
[2] abbreviates: locus YCL061C, strain MRC1 (second series), hits give low values.
Setting [3] is: locus YDR363W, strain ESC2, hits give low values.
Setting [4] is: locus YER002W, strain NOP16, hits give low values.
The mark [5] stands for this setting: locus YMR307W, strain GAS1, hits give low values.
The mark [6] stands for this setting: locus YNL175C, strain NOP13, hits give low values.
The mark [7] stands for this setting: locus YNL197C, strain WHI3, hits give low values.
[8] abbreviates: locus YNL224C, strain SQS1, hits give low values.
The mark [9] stands for this setting: locus YOR083W, strain WHI5 (second series), hits give low values.
The mark [10] stands for this setting: locus YPL055C, strain LGE1, hits give low values.
[11] abbreviates: locus YGR229C, strain SMI1, hits give low values.
The mark [12] stands for this setting: locus YJR075W, strain HOC1, hits give low values.
The mark [13] stands for this setting: locus YNL128W, strain TEP1, hits give low values.
Where [14] appears, read: locus YNL153C, strain GIM3, hits give low values.
[15] abbreviates: locus YPL241C, strain CIN2, hits give low values.

Take `C=CCN1C[C@@H](C)N([C@H](c2ccc(C(=O)N(CC)CC)cc2)c2cccc(OC)c2)C[C@@H]1C`: the normalized growth was 1.04 under setting [1]; 1 under setting [2]; 0.992 under setting [3]; 0.999 under setting [4]; 1.03 under setting [5]; 0.995 under setting [6]. Moreover, the normalized growth was 1.01 under setting [7], 1.02 under setting [8], 1.02 under setting [9] and 1.01 under setting [10].

As for `CP(=O)(O)C1=CCNCC1`, the normalized growth is, setting by setting: (locus YAL013W, strain DEP1, hits give low values) 1.03; under setting [1], 1; under setting [2], 1; under setting [3], 0.997; under setting [4], 0.997; under setting [11], 1.02. In addition, the normalized growth is, setting by setting: under setting [12], 1.01; under setting [5], 1; under setting [13], 0.996; under setting [14], 0.999; under setting [6], 1.01; under setting [7], 1.02. The normalized growth is, setting by setting: under setting [8], 1.01; (locus YNL322C, strain KRE1, hits give low values) 1.01; under setting [9], 0.987; under setting [15], 1.

For `O=c1onc2cnc3ccccc3n12`, the normalized growth runs as follows: under setting [1], 0.984; under setting [2], 0.983; under setting [3], 0.893; under setting [4], 1; under setting [11], 0.939; under setting [12], 0.958. The normalized growth under setting [5] is 0.977; the normalized growth under setting [13] was 0.967; the normalized growth under setting [14] is 0.777 (active); the normalized growth under setting [6] was 0.999; the normalized growth under setting [7] is 0.989; the normalized growth under setting [8] was 0.987. Moreover, the normalized growth was 0.961 under setting [9], 0.801 (active) under setting [10] and 0.999 under setting [15].
